Not all results are given here.
aSyn 5UTR act: Activators via SNCA 5'UTR binding, MLPCN | alpha-synuclein 5'UTR reporter, activators screen | hit rate 7.1% among 300,000 | activity score, % (tested at 7.5 µM), hits read low | AID 1814, 2009; in the data active = activity score below about -60%
Numbers stand for hits; n = inactive.

SMILES	aSyn 5UTR act
CCOC(=O)Cc1cc(-c2ccc(F)cc2)nc2ccc3ccccc3c12	-63
O=C(NC(=S)Nc1cccnc1Cl)c1ccc(Cl)cc1	-154
O=C(Nc1ccccc1)Nc1cccc2cccnc12	-178
Cc1ccc(NC(=O)c2cnccn2)nc1	-78
CC(C)OC(=O)CNc1n[nH]c(=S)[nH]c1=O	-131
O=C(NCc1ccc2c(c1)OCO2)Nc1cccc(Cl)c1	-127
Cc1cccc(-c2noc(-c3ccc(Cl)cc3[N+](=O)[O-])n2)c1	-150.6
COc1ccc(N2CCN(S(=O)(=O)CCNC(=O)Cc3ccc([N+](=O)[O-])cc3)CC2)cc1	n
Cc1cccc(Nc2nc3c(s2)CCCC3)c1	-257
N=C1N(/N=C/c2ccccc2)C(=Nc2ccccc2)C(=S)N1c1ccccc1	-186
CC(=O)c1c(C)[nH]c(C(=O)Nc2ccccc2Cl)c1C	-63
COc1ccccc1NC(=O)Cn1nnc(C(=O)NCc2cccs2)c1N	n
OCCc1ccc(-c2ccc(Cl)cc2)o1	-65
COc1ccc(OCc2cc(C(=O)NC(C)c3cnn(C)c3)no2)c(Cl)c1 (stereo not given)	-105.7
Clc1cccc(Cl)c1/C=C/c1nc2ccccc2[nH]1	-149
COc1ccc(-c2cc(C(=O)N3CCN(c4ccccn4)CC3)c3ccccc3n2)cc1	-139.9
Cn1nc(-c2ccc(Cl)cc2)c2cc(C(=O)NCCCN3CCOCC3)sc21	-134
O=C(NC1CCCCCC1)c1ccc2c(=O)n3c(nc2c1)CCCCC3	-72.5
CCc1ccc(C(=O)Cc2cc3cccc(OC)c3oc2=O)cc1	-105
Cc1cc(O)c(C(=O)/C=C/c2ccc(Cl)cc2)c(=O)o1	-172
Nc1ccc(-c2nc3ccc([N+](=O)[O-])cc3[nH]2)cc1	-84
C=COC(=O)c1sc2nc(C)cc(C)c2c1N	-61.7
Cc1ccc(C)c(NC(=O)COC(=O)c2cccc3c2C(=O)c2ccccc2C3=O)c1	n
O=C(Cc1c(Cl)cccc1Cl)OCc1ccccn1	-124
C/C=C/C(=O)OCC(=O)Nc1nc2ccc(C)cc2s1	-74
SMILES	aSyn 5UTR act
Cc1cc(NC(=O)c2ccc(Cl)cc2Cl)no1	-185
S=C(Nc1ccccc1)N1N=CCC1c1ccccc1 (stereo not given)	-153
Cc1ccc(NC(=O)c2noc3c2CCCCC3)cc1	-117
O=C(NCCC1=CCCCC1)C1CCC(CNc2nc(=S)[nH]c3ccccc23)CC1 (stereo not given)	n
Cn1nc([N+](=O)[O-])nc1Sc1nnc(-c2ccccc2)o1	n
C/C(=N\NC(=O)c1c[nH]c2ccccc12)c1ccccn1	n
CN(C)c1ccc(C(CN)c2c[nH]c3ccccc23)cc1 (stereo not given)	-97
CC1(C)CC(=O)c2sc(NC(=O)c3ccc4ncsc4c3)nc2C1	-76.6
CCOC(=O)C1(Cc2ccccc2Cl)CCN(C(=O)c2cnccn2)CC1	-125.0
O=C(COc1ccc(Br)cc1Cl)NC(=O)Nc1ccc2c(c1)OCCO2	-72
CN(C)c1nc(-c2ccccn2)nnc1-c1ccccc1	n
O=C(Nc1ccc2c(c1)OCO2)Nc1ccc(Cl)cc1Cl	-111.6
O=C(Nc1ccccc1F)c1ccc(OCc2ccccc2)cc1	-140.5
N#Cc1c(N)nc2c(c1N)CC(COc1ccccc1)O2 (stereo not given)	-130.3
CC(=O)c1cccc(NC(=S)Nc2cccc3ccccc23)c1	-80
Cn1c2ccc(CC(=O)O)cc2c2cc(CC(=O)O)ccc21	-65
c1ccn(-c2ccc(-c3ccn[nH]3)cc2)c1	-164.2
Cc1ccc(NCCC(=O)c2ccc(Cl)cc2)cc1	-119
COc1ccc(/C=C(\C#N)C(=O)OC2CCOC2=O)cc1 (stereo not given)	-84
C=CCOC(=O)c1[nH]c2c(c1C)C(=O)CC(c1ccco1)C2 (stereo not given)	n
CC(C)(C)c1ccc(NC(=O)COC(=O)C2=COCCO2)cc1	-89.5
CC(C)c1ccc(/C=C2\SC(=O)N(CC(=O)NCCCn3ccnc3)C2=O)cc1	-109.9
Brc1ccc(-c2csc(/N=C/N3CCCC3)n2)cc1	-94
Cc1ccc(C(=O)Nc2ncc(Cc3ccc(F)cc3)s2)o1	-107
Oc1c(C=C2N=c3ccccc3=N2)sc(=S)n1-c1ccc(F)cc1	-65
SMILES	aSyn 5UTR act
O=C(NNC(=S)Nc1cccc2ccccc12)c1cccc(Br)c1	-79
O=C(Nc1ccc(Br)cn1)c1ccc2ccccc2c1	-83
COc1ccc(-c2cc(C(=O)NC(C)C)no2)cc1	-71
COc1ccc(-n2cc(-c3ccccc3)[nH]c2=S)c(OC)c1	-75
O=C(Cc1ccccc1)Nc1ccc(SC(F)F)cc1	-130
Cc1ccc2cc(CCNC(=O)c3ccco3)c(=O)[nH]c2c1C	-137.9
CCOC(=O)C(C)On1c(-c2cccc(Cl)c2)nc2ccc([N+](=O)[O-])cc21 (stereo not given)	-62
COc1cc(OC)cc(C(=O)Nc2nc3ccc(S(C)(=O)=O)cc3s2)c1	-149.1
COc1ccc(OCc2cc(C(=O)N3CCOCC3)no2)c(Cl)c1	-81.8
CC(C)(C)C(=O)N1CCc2cc(-c3csc(N)n3)ccc21	n
CC(=O)c1ccc(S(=O)(=O)N2CCCC2)cc1	-84
Fc1ccccc1NC(=S)N/N=C/c1ccccc1Br	-248
COc1cccc(Nc2nc(CC(C)=O)ns2)c1	-86

From PubChem
